Assay outcomes: PubChem BioAssay, several laboratories
A selection: hits, their analogues and other compounds. The true share with any hit is near 2.3%.
MCL1 BIM primary – disrupts human MCL1 binding to BIM-BH3 peptide. inhibition, % at 10.9 µM. GST-MCL1 / FITC-Bim-BH3 fluorescence polarization. 320,000 compounds, 0.68% hits. AID 2057;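 active = inhibition above the mean inhibition of all tested compounds plus 3 SD, set per campaign, cut at about 40% in these data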;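 also: 0% = DMSO wells and 100% = unlabeled Bim-BH3 peptide control; higher means more loss of mP so more displacement of Bim peptide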
Target sequence (Q07820 whole entry, looked up): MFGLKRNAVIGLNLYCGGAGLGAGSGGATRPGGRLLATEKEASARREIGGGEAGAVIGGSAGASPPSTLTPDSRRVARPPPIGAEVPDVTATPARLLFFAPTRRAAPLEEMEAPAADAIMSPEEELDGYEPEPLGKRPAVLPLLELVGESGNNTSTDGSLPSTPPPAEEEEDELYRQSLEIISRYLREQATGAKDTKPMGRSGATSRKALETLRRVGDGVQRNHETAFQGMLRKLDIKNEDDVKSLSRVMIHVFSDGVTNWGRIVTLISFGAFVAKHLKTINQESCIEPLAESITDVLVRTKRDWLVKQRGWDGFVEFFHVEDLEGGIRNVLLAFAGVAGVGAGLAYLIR
Mcl1 Noxa PPI – Mcl-1/Noxa interaction inhibition; TR-FRET Mcl-1/Noxa peptide binding, 2 h; inhibition, % at 21.7 µM; Q07820; 220,000 compounds, 1.5% hits;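 active = compounds that cut the protein-peptide binding signal by more than 50% relative to plate controls in a single-dose test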;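 also: His-tagged Mcl-1 with rhodamine Noxa BH3 peptide and terbium anti-His antibody; 0% = Mcl-1 plus Noxa peptide wells and 100% = peptide-only wells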
Mcl1 Bid PPI – disrupts binding of human Mcl-1 to Bid peptide; 220,000 compounds, 0.97% hits; inhibition, % at 21.7 µM; TR-FRET Mcl-1/Bid-Dy647 peptide binding, 1536-well; Q07820;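 active = compounds that cut the binding signal by more than half at the single screening dose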;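 also: His-tagged Mcl-1 with europium anti-His antibody binding Bid BH3 peptide; 0% = Mcl-1 plus peptide wells and 100% = peptide-only wells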
Mcl-1 Bim block – disrupts Bim peptide binding to human Mcl-1; Q07820; Bead-based flow cytometry, Bim peptide-Mcl-1 binding; inhibition, % at 10 µM; 190,000 compounds, 0.1% hits; AID 1009; in the data active = inhibition above about 40%;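 also: 0% = no compound tracer wells and 100% = peptide blocker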
GLD-1 RNA inh – GLD-1-TGE RNA interaction inhibition (C. elegans); inhibition, % at 5.96 µM; AID 2280; purified GLD-1 + fluorescein TGE RNA, fluorescence polarization; 320,000 compounds, 0.44% hits;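 active = percent inhibition above a per-plate cutoff, the plate mean of test compounds plus 3 SD, cut at about 30% in these data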;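 also: 0% = DMSO wells with GLD-1 and probe and 100% = wells lacking GLD-1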
BCLXL inh – inhibitors of human Bcl-xL. Q07817. 320,000 compounds, 0.7% hits. inhibition, % at 10.9 µM. GST-Bcl-xL / FITC-Bim BH3 peptide fluorescence polarization;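 active = inhibition above the mean of all tested compounds plus 3 SD, cutoff set per campaign, cut at about 30% in these data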;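 also: 0% = DMSO wells and 100% = unlabeled Bim-BH3 peptide competitor; inhibitors lower millipolarization by displacing the labeled peptide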
Target sequence (Q07817 whole entry, looked up): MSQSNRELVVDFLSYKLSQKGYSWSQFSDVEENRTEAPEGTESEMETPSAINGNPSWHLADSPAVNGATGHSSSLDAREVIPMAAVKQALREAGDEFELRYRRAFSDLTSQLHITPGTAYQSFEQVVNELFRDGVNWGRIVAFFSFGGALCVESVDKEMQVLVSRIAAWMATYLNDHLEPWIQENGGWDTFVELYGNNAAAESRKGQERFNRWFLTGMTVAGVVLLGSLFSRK
* marks the source's active call; other numbers are inactive results; / = not tested or not shown; ! = a repeat was not active.

SMILES	MCL1 BIM primary	Mcl1 Noxa PPI	Mcl1 Bid PPI	Mcl-1 Bim block	GLD-1 RNA inh	BCLXL inh
O=[N+]([O-])c1cccc(N/N=C/c2cc([N+](=O)[O-])ccc2O)c1	0	100*	-20	1	-3	1
COc1ccc(CCNC(=O)CCN2C(=O)C3CC=CCC3C2=O)cc1OC (stereo unspecified)	2	-3	-25	0	12	2
COc1ccc([N+](=O)[O-])cc1NC(=O)CCC(=O)c1cccs1	3	15	-11	3	-2	1
C/C(=C\COc1ccc2ccc(=O)oc2c1)CC[C@@H](O)C(C)(C)O	9	/	/	/	5	160*
Cc1cc(NC(=O)c2cc3cccc([N+](=O)[O-])c3[nH]2)ccc1F	-8	54*	-2	/	-4	2
Cc1cc2ccccc2n1CCNC(=O)C1CCCC1	24	-7	-19	-2	17	27
Fc1cccc(F)c1/C=C/c1ccc2ccccc2n1	-8	12	23	0	1	-3
CNc1c(NS(=O)(=O)c2cc(NC(C)=O)ccc2C)c(=O)oc2ccccc12	-5	/	/	/	1	2
O=C(NC(=S)N1CCCc2ccccc21)c1ccc(Cl)cc1	10	51*	-53	-5	7	4
N#Cc1c(N2CCCC2)nsc1-c1ccccc1	1	/	/	/	10	3
Cc1nc(N)sc1C(=O)OCC(C)C	9	12	5	0	-4	7
CCOc1cc(/C=N/NC(=O)c2ccc(-c3csc(Nc4ccc(C)cc4)n3)cc2)ccc1OCC(=O)O	/	86*	-2	1	/	/
O=C(Cn1sc2ccccc2c1=O)NC12CC3CC(CC(C3)C1)C2	39	53*	32	-15	1	22
C=C(C)CSc1nnc(-c2cccc(S(=O)(=O)N(C)C)c2)n1-c1cc(OC)ccc1OC	-13	14	-33	-1	-3	-5
O=C(O)c1cccc(N2C(=O)/C(=C/c3ccc(SCc4ccc(Cl)cc4)o3)SC2=S)c1	/	89*	84*	11	/	/
O=C(CC(C(=O)O)c1c(F)cccc1Cl)c1ccc(Cl)cc1 (stereo unspecified)	9	/	/	/	-2	7
Cc1ccc(C)c(N2CCN(CCCNC(=O)Cn3cccc3C(=O)c3ccccc3)CC2)c1	-2	1	-75	-3	1	-3
Cc1ccc(N=C2NC(=O)/C(=C/C=C/c3ccco3)S2)cc1	16	82*	-47	3	-7	8
C=CCNc1ncnc2c1[nH]c1ccc(C)cc12	10	26	-6	-1	4	5
CCOC(=O)C1=C(C)NC2=C(C(=O)CC(C)(C)C2)C1c1ccc2c(c1)CCCN2C (stereo unspecified)	-1	94*	-2	-6	3	2
Oc1[nH]c2ccccc2c1N=Nc1ccccc1F	-261	28	5	0	-143	-108
COc1cccc(OCc2cc(C(=O)N3CCCC3c3ccccn3)no2)c1 (stereo unspecified)	3	/	/	/	-5	0
COc1ccc(OC)c(C2=NS(=O)(=O)N(C)C(C(=O)Nc3ccc(F)cc3F)=C2)c1	-3	/	/	/	-1	5
CC(C(=O)Nc1cccnc1)N1C(=O)C2C3C=CC(C3)C2C1=O (stereo unspecified)	6	-5	-22	0	-4	89*
Cc1ccc(S(=O)(=O)NC(CC(=O)O)c2ccccc2)c(C)c1 (stereo unspecified)	4	4	-9	-2	-1	3
SMILES	MCL1 BIM primary	Mcl1 Noxa PPI	Mcl1 Bid PPI	Mcl-1 Bim block	GLD-1 RNA inh	BCLXL inh
Cc1ccc(N=C2NC(=O)S/C2=C\c2ccco2)cc1	26	83*	48	0	-4	23
CC1(C)CC(=O)C(C=Nc2cccc(/N=C/C3=C(O)CC(C)(C)CC3=O)n2)=C(O)C1	/	85*	-19	-2	/	/
CCn1nc(C(=O)Nc2ccc(S(=O)(=O)Nc3nccs3)cc2)c2ccccc2c1=O	-23	64*	-29	5	-42	-4
Cc1cc(C=C2C(=O)c3ccccc3C2=O)c(C)n1-c1cccc(C(=O)O)c1	3	31	-44	2	2	11
CC(=O)Nc1cccc(NC(=O)Nc2ccc(C(C)=O)cc2)c1	3	10	94*	0	-3	9
O=C(Nc1nccs1)C(=O)c1c[nH]c2ccccc12	0	17	-14	-2	3	2
Cc1ccc2nc(SCC(=O)Nc3cccc(S(=O)(=O)NC4=NCCCCC4)c3)[nH]c2c1	-7	-8	-32	/	0	-2
Cc1cc(C)c(C)c(OCCCN(C)C)c1	-1	25	53*	-4	8	-1
O=C(CNC(=O)c1ccc2c(c1)OCCO2)N/N=C/c1ccco1	4	-8	-23	/	1	6
Cc1ccc(C(C)C)cc1NC(=O)Nc1ccc([N+](=O)[O-])cc1	-4	18	85*	/	4	-8
O=C(O)c1ccccc1N/N=C/c1cc(Br)cc(Br)c1O	15	83*	20	/	1	12
Cc1cccc(C)c1OCC1CNC(=O)O1 (stereo unspecified)	-4	/	/	/	3	3
Cn1cc(C=O)c2cc(F)ccc21	-14	1	-14	2	2	2
COc1cc(C=O)cc(OC)c1OS(=O)(=O)c1ccc(NC(C)=O)cc1	4	52*	21	0	4	5
CCCCOC(=O)Nc1ccc(N(C)C)cc1	7	75*	-48	1	4	0
CCOC(=O)c1c(NC(=O)c2ccccc2)sc2c(O)c(CN(CC)CC)ccc12	4	59*	21	0	1	8
Cc1ccc(Nc2nnc(SCC(=O)NCc3ccco3)s2)cc1	/	53*	-73	-3	/	/
COc1ccc2nc(SCC(=O)N3CCNC3=O)[nH]c2c1	-3	17	-25	1	4	0
O=C(O)C1CN(c2ncccc2[N+](=O)[O-])C1	-2	7	-13	1	9	1
Nc1[nH]c(=O)ncc1F	-9	-10	57*!	-1	2	0
O=C1c2ccccc2C(=O)N1c1cccc(-c2csc(Nc3ccc4c(c3)OCO4)n2)c1	53*	62*	38	1	11	27
COC(=O)c1cc(C)sc1NC(=O)CCc1ccccc1	0	/	/	/	-3	4
CSc1ccccc1-c1nc(-c2ccncc2)no1	-1	/	/	/	-5	4
Cc1cccc2cc(/C=N/NC(=O)c3ccccc3O)c(Cl)nc12	2	83*	28	-3	7	-3
